FBPA coupling cs – qHTS Assay for Inhibitors of Fructose-1,6-bisphosphate Aldolase from Giardia Lamblia: Coupling assay counterscreen | coupling enzyme system counterscreen, AmpLite Red fluorescence | 0.67% of 290,000 active | activity change, negative = inhibition, % at 58.2 µM, hits read low | AID 2472, 2010; in the data active means activity change below about -30%
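First, compound is pin-transferred into glyceraldehyde-3-phosphate coupling-enzyme reagent at 57.5 uM final and held 10 min at RT. Next, substrate, coupling system and AmpLite Red are added. After 20 min RT, fluorescence (525/598 nm) is read.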
Tau fluor cs – Counterscreen qHTS for Inhibitors of Tau Fibril Formation, Fluorescence Polarization; tau K18 P301L Alexa594 fluorescence, heparin fibrillization; Potency, µM (series often up to 57.7 µM); 0.93% of 280,000 active; AID 1463, 2008; further: nearly all actives have a fitted effect of over 55% in size
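Human tau K18 P301L (15 uM unlabeled, 0.24 uM Alexa 594-labeled) in 100 mM sodium acetate pH 7 with 20 uM heparin, 6 hr at 37 C. ThT 30 uM added, 1 hr ambient; Alexa 594 FP and total fluorescence read at 555/632 nm.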
USP1-UAF1 inh – Inhibitors of USP1/UAF1: Primary Screen | Ubiquitin carboxyl-terminal hydrolase 1 (Homo sapiens), O94782 | recombinant USP1/UAF1, Ub-Rhodamine cleavage fluorescence | Potency, µM (highest dose often 57.1 µM), actives largely listed as inhibitors | 0.23% of 390,000 active | AID 743255, 2014; further: nearly all actives have a fitted effect of over 60% in size
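In this screen, compounds sit with the deubiquitinase complex (1nM) for 15 min at room temperature before Ub-Rho is added at 150nM final. Fluorescence rise is then followed for 6 reads every 60 seconds.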
Tau fibril ThT – qHTS for Inhibitors of Tau Fibril Formation, Thioflavin T Binding; recombinant tau K18 P301L (four-repeat tau fragment), heparin-induced fibrillization, ThT fluorescence; Potency, µM (highest dose often 57.4 µM), usual class: inhibitors; 2.1% of 270,000 active; AID 1460, 2008; further: nearly all actives have a fitted effect of over 55% in size
Target sequence (P10636 561-689 P618L limits assumed): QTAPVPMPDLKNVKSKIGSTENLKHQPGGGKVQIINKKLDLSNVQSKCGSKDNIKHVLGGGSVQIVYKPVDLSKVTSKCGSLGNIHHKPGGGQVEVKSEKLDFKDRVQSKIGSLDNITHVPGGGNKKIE
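In this qHTS, human K18 P301L tau is incubated with compound and heparin for 6 hr at 37 C, and Thioflavin T fluorescence then reports fibril load.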
Tau FP inhib – qHTS for Inhibitors of Tau Fibril Formation, Fluorescence Polarization. Microtubule-associated protein tau (Homo sapiens), P10636. K18 P301L tau heparin fibrillization, Alexa594 FP, 6 h. Potency, µM (doses to about 57.7 µM), hits mostly inhibitors. 0.39% of 280,000 active; further: nearly all actives have a fitted effect of over 55% in size
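Read-out: fluorescence polarization of Alexa 594-labeled tau (0.24 uM), 555 nm excitation, 632 nm emission. Mixtures held 15 uM unlabeled K18 P301L, compound and 20 uM heparin, pH 7 acetate buffer, incubated 6 hr at 37 C.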
Each line names hits and unclear results; the compound was inactive in the other large screens; [ ] = remark or other dose. Sampled rows, rich in hits. Any-hit rate of the full collection: about 2.3%. Unless noted, the call rests on the fitted dose curve; in most records, active means well fitted curve in the direction sought with a large enough effect; inconclusive means small, poorly fitted or top-dose-only effect, or another doubt; inactive means no such curve, though single readings can be large; an effect the other way counts as inactive or inconclusive.

CC(=O)/C=C(\C)N=Nc1c(O)[nH]c2ccccc12	Tau fibril ThT 7.9µM
Cc1ccc(NC(=O)C(OC(=O)c2ccccc2Cl)c2ccccc2)cc1Cl (centres undefined)	Tau fluor cs inconclusive, Tau FP inhib inconclusive
Cc1ccc(S(=O)(=O)NCC(=O)OCC(=O)N2C(C)CCCC2C)cc1 (centres undefined)	none (no result: FBPA coupling cs, Tau fluor cs, Tau fibril ThT, Tau FP inhib)
Clc1cccc(N/N=C/c2ccc(N3CCOCC3)s2)c1	Tau fluor cs 15.8µM[quencher], Tau fibril ThT 12.6µM, Tau FP inhib inconclusive
COC(=O)c1ccc(NC(=O)CCc2c(C)nn(-c3ccc(N4CCCCC4)nn3)c2C)cc1	Tau fibril ThT inconclusive (no result: FBPA coupling cs)
CC(C)(C)CC(C)(C)NC(=S)Nc1ccc2nc(-c3ccccn3)c(-c3ccccn3)nc2c1	FBPA coupling cs -55.6, Tau fluor cs inconclusive, Tau fibril ThT inconclusive
CCOC(=O)Nc1ccc(NCc2ccc(F)cc2)nc1N	Tau fluor cs inconclusive, USP1-UAF1 inh 22.4µM, Tau fibril ThT 17.8µM, Tau FP inhib inconclusive (no result: FBPA coupling cs)
COc1ccc(-c2nc3sc(CCNC(=O)C(=O)Nc4cc(F)ccc4F)c(C)n3n2)cc1	Tau FP inhib inconclusive (no result: FBPA coupling cs)
Cc1ccc(NC(=O)C(Cc2c[nH]c3ccccc23)NC(=O)OCC(C)C)cc1 (centres undefined)	Tau fluor cs 20µM[quencher] (no result: FBPA coupling cs)
Cc1cc(C)c(NC(=O)C2CCN(C(=O)N3CC(C)Oc4ccc(Cl)cc43)CC2)c(C)c1 (centres undefined)	none (no result: FBPA coupling cs)
Nc1c(N(CCO)C(=O)C2CCCC2)c(=O)[nH]c(=O)n1Cc1ccccc1	none (no result: FBPA coupling cs, Tau fluor cs, Tau fibril ThT, Tau FP inhib)
CCS(=O)(=O)c1nc(S(=O)(=O)c2ccc(C)cc2)c(NCCCOC)s1	none (no result: FBPA coupling cs)
Cc1nn(CCCC(=O)Nc2cc(Oc3ccccc3)cc([N+](=O)[O-])c2)c(C)c1[N+](=O)[O-]	Tau fluor cs 10µM[quencher]
O=C(Nc1cccc(Cl)c1)Nc1sccc1-c1nc2ccccc2s1	Tau fluor cs 14.1µM[quencher], USP1-UAF1 inh inconclusive, Tau fibril ThT inconclusive, Tau FP inhib inconclusive
COc1ccc(CCNC(=O)Cn2c(=O)c3cccn3c3ccc(F)cc32)cc1OC	Tau fibril ThT inconclusive (no result: FBPA coupling cs)
CCN(C(=O)c1coc(=O)c(Br)c1)c1ccc2c(c1)OCO2	FBPA coupling cs -42.4, Tau fluor cs inconclusive, USP1-UAF1 inh inconclusive, Tau fibril ThT 22.4µM, Tau FP inhib inconclusive
Cc1nn(CCCC(=O)Nc2cccc(F)c2)c(=O)c2c1sc1ccccc12	Tau fluor cs inconclusive, Tau fibril ThT inconclusive (no result: FBPA coupling cs)
Cc1ccc(N=Nc2c(C)[nH][nH]c2=O)c(C)c1	Tau fibril ThT 8.91µM
CN(C)c1ccc(C(=S)NCc2ccco2)cc1	Tau fluor cs inconclusive, Tau fibril ThT 10µM
Cc1cc(/C=N/n2c(COc3ccccc3)nc3ccccc3c2=O)c(O)c([N+](=O)[O-])c1	Tau fluor cs inconclusive, Tau fibril ThT 11.2µM
O=[N+]([O-])c1ccc(N2CCN(C(=S)Nc3ccc(F)cc3)CC2)cc1	Tau fluor cs inconclusive, Tau fibril ThT inconclusive
Cc1ccc(NC(=O)c2cccc(S(=O)(=O)N3CCN(c4ccc(F)cc4)CC3)c2)nc1	none (no result: FBPA coupling cs, Tau fluor cs, Tau fibril ThT, Tau FP inhib)
Cc1c(N2C(=O)c3ccccc3C2=O)c(=O)n(-c2ccccc2)n1C	none
COc1ccc(NC(=S)Nc2ccc(C)c(S(=O)(=O)N3CCCCC3)c2)cc1	Tau fluor cs 32µM[quencher], Tau FP inhib inconclusive (no result: USP1-UAF1 inh)
CCOc1ccccc1CNC(=O)C1CCN(C(=O)N2CCOc3ccc(Cl)cc32)CC1	Tau fluor cs inconclusive, Tau fibril ThT 32µM, Tau FP inhib inconclusive (no result: FBPA coupling cs)
O=C(O)c1cccc(Cn2c(Cl)c(/C=N/NC(=O)c3cc4ccccc4cc3O)sc2=O)c1	Tau fluor cs inconclusive, USP1-UAF1 inh inconclusive, Tau fibril ThT 20µM, Tau FP inhib inconclusive
O=C(O)COc1ccc(-c2nc(-c3ccccc3)c(-c3ccccc3)[nH]2)cc1	none (no result: Tau fluor cs, Tau fibril ThT, Tau FP inhib)
O=[N+]([O-])c1cccc(/C=N\N=C2c3ccccc3-c3ccccc32)c1O	Tau fluor cs inconclusive, Tau fibril ThT 5µM
O=C(Nc1ccc(N2CCN(c3ncccc3C(F)(F)F)CC2)nc1)c1cccs1	Tau fluor cs 12.6µM[quencher], Tau fibril ThT 7.94µM
Cc1oc2ccc(O)cc2c1C(=O)c1ccc([N+](=O)[O-])cc1	none
O=C(OCC(F)(F)F)[C@H](O)[C@@H](O)C(=O)OCC(F)(F)F	none (no result: USP1-UAF1 inh)
CC(C)(C)C1=CC=C(C(C)(C)C)C(=O)C1=O	FBPA coupling cs -59.6, Tau fluor cs inconclusive, Tau fibril ThT 17.8µM, Tau FP inhib 17.8µM (no result: USP1-UAF1 inh)

Screening data from PubChem BioAssay.
